The whole screen tested about 4,800 compounds, of which about 420 (8.8%) showed an effect of 50% or more. The sample as a whole holds a higher share of strong results than the screen did.
The compounds below were run on Plasmodium falciparum (assay: Confirmatory screen in NF54 nanoGlo assay, in single point, at 2uM, 72h). Details: timepoint 72 hour.
Type: functional, Erythrocyte

Row | Compound | % Inhibition
1 | CCc1cc(C(=O)N(CC)c2ccccc2)c2c(C)noc2n1 | -7%
2 | Cc1cc(NC(=O)C(=O)NC2CC(C)CC(C)(C)C2)n(-c2nc3c(c(=O)[nH]2)CCC3)n1 (stereo unspecified) | 90%
3 | CCN1CCN(C2CCN(c3ncc(F)c(OC)n3)CC2)CC1 | 48%
4 | CCc1ccc(NC(=O)[C@H](C)N2CCC(NS(=O)(=O)c3cccs3)CC2)cc1 | 70%
5 | CCNC(=O)c1nc(-c2ccncc2)cs1 | -21%
6 | Cc1ccc(Cn2c(=O)c(N3CCC[C@H](C(=O)NCc4ccccc4F)C3)nc3ccccc32)cc1 | -4%
7 | O=C(c1ccc2c(c1)OCCCO2)N1CCCCC1 | -3%
8 | COC(=O)c1nc2ccccc2c(-c2cn(-c3ccc(C(F)(F)F)cc3)nn2)c1C(=O)OC | 1%
9 | O=C(Nc1[nH]c(=O)ncc1F)c1cc(F)c(F)cc1Br | 95%
10 | O=C(NC(N1CCCC1=O)(C(F)(F)F)C(F)(F)F)c1ccco1 | -1%
11 | COc1cccc(C(=O)N2CCC3(CC2)C[C@@H](OCc2ccccc2)CCO3)c1 | -3%
12 | Cc1c(C(=O)NC2CC2)cc(-c2ccccc2)n1C | -3%
13 | Brc1ccc2c(c1)CN(Cc1c[nH]cn1)CCO2 | 4%
14 | CCN1CCN(c2nc(O)c3c(n2)NC(=O)C[C@H]3c2cccc(F)c2)CC1 | -11%
15 | Brc1cccc(-c2ccc(-c3cc(-c4ccccc4)nnc3-c3ccccc3)o2)c1 | 31%
16 | O=C(NC1CCOCC1)c1ccc(-c2ccc(F)c(F)c2F)cn1 | 6%
17 | CN(C)Cc1ccc(NC(=O)c2cc(F)cc3c(=O)c4cc(F)ccc4[nH]c23)cc1 | 79%
18 | C[C@H]1CCC[C@@H](NCCc2ccccc2)CCC/C=C/c2cc(O)cc(O)c2C(=O)O1 | 77%
19 | CCCn1c(C)cnc1C1CN(S(=O)(=O)c2ccc(C)c(F)c2)C1 | -6%
20 | CC(C)(C)OC(=O)NC1CCN(c2ncc(C(=O)NCc3ccc(F)c(Cl)c3)c(N)n2)CC1 | -17%
21 | COc1cccc(-c2ccc(=O)n(CCC(=O)N3CCN(Cc4ccc5c(c4)OCO5)CC3)n2)c1 | 1%
22 | Cc1ccccc1Cn1nc2ccc(S(=O)(=O)N3CCOCC3)cn2c1=O | 4%
23 | Cc1n[nH]c(C)c1NC(=O)C1=NO[C@@H](CNC(=O)OC(C)(C)C)C1 | 0%
24 | CCC(=O)N1CCc2sc(C(=O)NC3CCN(Cc4ccccc4)CC3)cc2C1 | -5%

Row | Compound | % Inhibition
25 | Nc1nc2c(s1)CN(CCc1ccccc1)CC2 | 38%
26 | CN1CCN(C(=O)CNC(=O)c2cccc(Cl)c2)CC1 | -2%
27 | CCOC(=O)COc1cc(N)c(F)cc1Cl | -10%
28 | c1ccc(Oc2ccnc(NCC34COCCN3CCOC4)n2)cc1 | -10%
29 | COc1ccc(N2CCN(c3nccn4nc(-c5cccs5)cc34)CC2)cc1 | 6%
30 | C[C@H]1CCCN(c2nc(-c3ccccn3)nc3ccccc23)C1 | 97%
31 | COc1ccc(C2=NN(C(C#N)c3cccc(OC)c3O)C(c3ccccc3)C2)cc1 (stereo unspecified) | 4%
32 | Cc1ccc(CN2CCN(CC(=O)NC3CCCCC3C)C2=O)cc1 (stereo unspecified) | -10%
33 | Cc1noc(C)c1CN1CCNC(=O)CC1 | -11%
34 | Cc1ccc(N2CCN(c3c(C(=O)N4CCCCC4)cnc4ccc(F)cc34)CC2)cc1 | -8%
35 | CNc1nc(Nc2ccc3c(c2)OCCO3)nc2ccccc12 | 95%
36 | NC(=NCc1cccc2cccnc12)N1CCN(c2nccs2)CC1 | 57%
37 | Cc1cccc(NC(=O)c2c(C)sc3ncnc(N4CCCCC4)c23)c1C | 10%
38 | COc1nc(-c2cccc(C(=O)N3C[C@@H]4CC[C@H](C3)C(=O)N4)c2)ncc1F | 67%
39 | Cc1c(Cl)cccc1NC(=O)[C@H]1CC(=O)N(c2ccc(OCc3ccccc3)cc2)C1 | -3%
40 | CC(C)(CC(=O)O)CC(=O)Nc1ccc(Cc2nnc3ccccn23)cc1 | -4%
41 | CCNC(=O)C1Cc2ccc(OC)cc2N2CCN(c3ccc(OC)cc3)CC12 (stereo unspecified) | 2%
42 | COc1ccc(-c2nn3c(N4CCN(CC=Cc5ccccc5)CC4)cc(C)nc3c2C)cc1OC | 55%
43 | CCC(CC)C(=O)Nc1cc(C2CC2)nn1-c1nc(-c2ccccc2)cc(=O)[nH]1 | 50%
44 | CC(c1ccccc1)N1C(=O)c2ccccc2C1c1c[nH]c2ccccc12 (stereo unspecified) | 23%
45 | COc1ccc(-[n+]2c(-c3ccccc3)cn3c2CCC3)cc1 | 77%
46 | O=C(c1cccc(C(=O)N2CCN(C(c3ccccc3)c3ccccc3)CC2)c1)N1CCN(C(c2ccccc2)c2ccccc2)CC1 | 63%
47 | Cc1c(CCNC(=O)NCC2CC23CCc2ccccc23)cnn1C (stereo unspecified) | -4%
48 | COc1cc(OC)c(S(=O)(=O)NC(C)C)cc1S(=O)(=O)NC(C)C | -4%

Row | Compound | % Inhibition
49 | CCC[N+]1(CC#C[C@@](O)(c2ccccc2)C2(C)CCCC2)CCCCC1 | 46%
50 | CCOc1cc(=O)c(C(=O)N2CCC(C(N)=O)CC2)nn1-c1ccc(F)cc1 | -6%
51 | CN(CC(C)(CO)CO)C(=O)c1coc2ccccc12 | -3%
52 | c1cc(-c2nc3cc4ccccc4cc3[nH]2)nc(-c2nc3cc4ccccc4cc3[nH]2)c1 | 99%
53 | CCCC[C@H](Oc1ccc(C(C)(C)CC)cc1C(C)(C)CC)C(=O)Nc1ccc(NC(=O)C(F)(F)C(F)(F)C(F)(F)F)c(O)c1 | 30%
54 | COc1nc(N2[C@@H]3CC[C@H]2C[C@@H](OC)C3)ncc1F | 62%
55 | COc1ccc(-c2cc3n(n2)C[C@@](C)(C(=O)NCc2ccccc2OC)N(c2cccc(OC)c2)C3=O)cc1 | 49%
56 | CCCC(=O)Nc1ccc(N2CCN(CC(=O)N(CC)CC)CC2)cc1C(=O)O | -2%
57 | COc1ccc(CCNc2nc(-c3ccc(OC)cc3F)c3c(N)n(-c4ccc(Cl)cc4)nc3n2)cc1 | 59%
58 | O=C(CN1CCN(Cc2ccccc2F)C1=O)NC1CCCCCCC1 | -11%
59 | Clc1cccc(N2CCN(Cc3nc(-c4ccco4)no3)CC2)c1 | -6%
60 | COc1ccc(C)cc1-n1ccc(C(=O)N2CCCc3c(C(N)=O)cccc32)n1 | -11%
61 | C[C@@H](CC(=O)Nc1cncnc1-n1cccn1)c1ccccc1 | -3%
62 | O=C(NCc1cccc(F)c1)[C@H]1CCCN(c2nc3ccccc3n(Cc3ccccc3)c2=O)C1 | 5%
63 | CCOc1cc(Cl)ccc1C(=O)NC1CCN(C[C@H]2CCOC2)CC1 | 1%
64 | CC(C(=O)Nc1ncccn1)N1CCCC1Cn1cccn1 (stereo unspecified) | -4%
65 | O=S(=O)(c1ccccc1)N1CCN(S(=O)(=O)c2ccc(Cl)cc2)C1 | 2%
66 | O=C(NCc1ccccc1OC1CCC1)N(CCO)C1CC1 | -2%
67 | CC(=O)c1cccc(NC(=O)c2nonc2C)c1 | -11%
68 | COc1ncccc1C(=O)NC[C@H](C)S(N)(=O)=O | 4%
69 | Cc1ccc(C(=O)N(Cc2cccc(F)c2)c2ccc(CC(=O)N[C@@H](C)c3ccccc3)cc2)cc1 | 81%
70 | O=C(NC1CCN(Cc2ccco2)CC1)c1ccco1 | -9%
71 | N#Cc1cccc(-c2n[nH]c3c2CN(c2ccc(-c4ccccc4)nn2)CC3)c1 | 85%
72 | O=C(C[C@H]1CCC(=O)N(CC2CC2)CC1)Nc1ccccc1F | 4%

Row | Compound | % Inhibition
73 | Cc1nn(Cc2ccccc2)c2c1C(c1cccc(Cl)c1Cl)c1c(C)nn(Cc3ccccc3)c1O2 | 9%
74 | O=C(O)CC1(NC(=O)c2cc(Oc3ccccc3)ccn2)CCC1 | -7%
75 | O=C1NCCCc2nn(Cc3cc(F)ccc3Br)cc21 | -12%
76 | CC(=O)Nc1cc(NC(=O)c2cccc[n+]2[O-])c(F)cc1F | -2%
77 | CC(C)(C(=O)Nc1nccs1)c1cccnc1 | -2%
78 | COc1ccc(N2CCN(Cc3cc(-c4ccc(Cl)cc4)no3)CC2)cc1 | -22%
79 | CC1CC(NS(=O)(=O)CCCC(F)(F)F)CCN1 (stereo unspecified) | -4%
80 | CCn1cc(Br)c(=O)c(NC(=O)[C@H]2CCCOC2)c1 | -7%
81 | COCCN(Cc1nc(C(=O)NC(C)C)cs1)C(=O)Nc1ccc(C(C)C)cc1 | 4%
82 | Cc1cccc(NC(=O)[C@@H](C#N)C(=O)c2ncoc2C)c1 | -14%
83 | Cc1onc(C(=O)N2CCC3(CC2)CC[C@]3(C)O)c1Cn1cccn1 | -6%
84 | O=C(CN1CCOC2CCCCC21)N1CCOC2CCCCC21 (stereo unspecified) | -9%
85 | C[C@@H](CCc1ccccc1)NC(=O)c1cnn2c3c(cnc12)CCCC3 | -8%
86 | Cc1ccc(S(=O)(=O)N(CC(=O)NC2CCN(C)CC2)c2cccc(Cl)c2)cc1 | -7%
87 | CN(CCNC(=O)CCc1cn(-c2ccccc2)nc1-c1ccc2c(c1)OCO2)C1CCCCC1 | 52%
88 | C1=CCC(c2nc(-c3cnccn3)no2)C1 | -6%
89 | CC1(C)C[C@@H](NC(=O)c2cc3[nH]cnc3cc2F)CCO1 | 7%
90 | Cc1cc(Br)ccc1N1CC[C@@H](C(=O)NC2CC2)C1=O | 2%
91 | COc1ccc(Cl)cc1S(=O)(=O)c1cnc(N2CCOCC2)nc1N | -2%
92 | COC[C@@H](C)CNc1nc(C)cc(C)n1 | -3%
93 | Cn1cccc1CNCc1ccncc1 | 0%
94 | COc1cccc(CNC(=O)c2sc(Nc3ccc(C)cc3C)nc2C)c1 | -13%
95 | Cn1nc(C(=O)Nc2nnc[nH]2)ccc1=O | 4%
96 | COCCCn1c(=O)c2ccccc2n(CC(=O)N2CCc3ccccc32)c1=O | -8%

Reference: ChEMBL document CHEMBL4888484, “Replenishing the malaria drug discovery pipeline: Screening and hit evaluation of the MMV Hit Generation Library 1 (HGL1) against asexual blood stage Plasmodium falciparum ,using a nano luciferase reporter read-out” (2022)
